The values that follow come from PubChem BioAssay (NCI).

Assay [1] is described as follows: NCI Yeast Anticancer Drug Screen. Data for the rad50 strain (AID 155).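 Also: 0% = growth of vehicle-only cultures of the same strain.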 Conditions: S. cerevisiae rad50 strain growth inhibition, active compounds read high. The method in brief:
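Readout: growth inhibition relative to vehicle-treated cultures. Compound exposure was carried out in a genetically defined yeast strain deficient in DNA damage repair.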

The nature of assay [2]: NCI Yeast Anticancer Drug Screen. Data for the mec2-1 strain (AID 157). Conditions: S. cerevisiae mec2-1 strain, active compounds read high. The method in brief:
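Readout is yeast growth inhibition, normalised to vehicle-treated controls, in the mec2-1 strain exposed to compound.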

Assay [3] can be described thus: NCI Yeast Anticancer Drug Screen. Data for the sgs1 mgt1 strain (AID 161).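 Also: 0% = growth of cultures given vehicle only.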 Conditions: S. cerevisiae sgs1 mgt1 strain, active compounds read high. A digest of the protocol:
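Yeast cells carrying a defined DNA-repair defect were exposed to test compounds. Growth inhibition was measured relative to vehicle-treated controls.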

A short description of assay [4]: NCI Yeast Anticancer Drug Screen. Data for the cln2 rad14 strain (AID 165).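 Also: 0% = growth equal to vehicle treated cultures.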 Conditions: S. cerevisiae cln2 rad14 strain, active compounds read high. The method in brief:
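Relative to vehicle controls, growth inhibition of compound-treated cln2 rad14 yeast was recorded.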

The nature of assay [5]: NCI Yeast Anticancer Drug Screen. Data for the bub3 strain (AID 167). Conditions: S. cerevisiae bub3 mutant strain, active compounds read high. A digest of the protocol: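 Readout: yeast growth inhibition, expressed relative to vehicle-only wells. The test organism is a mutant strain from a panel with lesions in DNA repair or checkpoint genes.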
A short description of assay [6]: NCI Yeast Anticancer Drug Screen. Data for the mlh1 rad18 strain (AID 175). Conditions: S. cerevisiae mlh1 rad18 strain growth inhibition, active compounds read high. The method in brief: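 Test agents were incubated with a yeast strain of defined genotype (DNA damage repair defect). Inhibition of growth was derived by comparison with vehicle-exposed cultures.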
Setting [7] is: at 5.0 µM (retest, dose inferred, filed as 0.5).
Where [8] appears, read: at 50.0 µM (retest, dose inferred, filed as 5.0).

Compounds without any hit were thinned out: in the full panel of roughly 79,000, 15% have a hit. Values without a mark were called inactive. Calls of active or inactive are those of the source. Rule as the data show it: active = growth inhibition above about 70%; inactive = the rest.

Turning to `CC(=O)OCC1OC(SSc2ccccc2)C(OC(C)=O)C(OC(C)=O)C1OC(C)=O` (stereo not given), the growth inhibition in assay [1] (setting [7]) was -2%; in assay [1] (setting [8]) it was 13%; in assay [1] (at 50.0 µM) it was 59.4%; in assay [2] (setting [7]), -30%; in assay [2] (setting [8]), 69%; in assay [2] (at 50.0 µM), 44.6%. In addition, the growth inhibition was 10% in assay [3] (setting [7]); 7% in assay [3] (setting [8]); 58.1% in assay [3] (at 50.0 µM); -13% in assay [4] (setting [7]); 5% in assay [4] (setting [8]); 45% in assay [4] (at 50.0 µM). The growth inhibition was -12% in assay [5] (setting [7]); 8% in assay [5] (setting [8]); 8.5% in assay [5] (at 50.0 µM); -17% in assay [6] (setting [7]); 73% (active) in assay [6] (setting [8]); 53.9% in assay [6] (at 50.0 µM).

For `O=C(Cc1ccccc1)c1ccccc1C(=O)NNc1ccccc1`, the growth inhibition in assay [1] (setting [7]) is 7%; in assay [1] (setting [8]), 18%; in assay [1] (at 50.0 µM), 49%; in assay [2] (setting [7]) it was -5%; in assay [2] (setting [8]), 6%; in assay [2] (at 50.0 µM), -6.4%. The growth inhibition was -4% in assay [3] (setting [7]); -2% in assay [3] (setting [8]); -8% in assay [3] (at 50.0 µM); 4% in assay [4] (setting [7]); 61% in assay [4] (setting [8]); -51.9% in assay [4] (at 50.0 µM). In addition, the growth inhibition in assay [5] (setting [7]) was 43%; in assay [5] (setting [8]) it was 96% (active); in assay [5] (at 50.0 µM), 26.2%; in assay [6] (setting [7]), 5%; in assay [6] (setting [8]), 22%; in assay [6] (at 50.0 µM), -0.75%.

`CCOC(=O)/C(=C\c1cccc(Br)c1)C(C)=O`: the growth inhibition in assay [1] (setting [7]) is 47%; in assay [1] (setting [8]), 100% (active); in assay [1] (at 50.0 µM), 92.8% (active); in assay [2] (setting [7]) it was 51%; in assay [2] (setting [8]), 99% (active); in assay [2] (at 50.0 µM), 94.9% (active). For the same compound, the growth inhibition was 47% in assay [3] (setting [7]); 99% (active) in assay [3] (setting [8]); 93.1% (active) in assay [3] (at 50.0 µM); 45% in assay [4] (setting [7]); 99% (active) in assay [4] (setting [8]); 92.9% (active) in assay [4] (at 50.0 µM). Also, the growth inhibition was 87% (active) in assay [5] (setting [7]); 100% (active) in assay [5] (setting [8]); 92.7% (active) in assay [5] (at 50.0 µM); 82% (active) in assay [6] (setting [7]); 100% (active) in assay [6] (setting [8]); 92.5% (active) in assay [6] (at 50.0 µM).

Consider `c1ccc2c(c1)-c1cccc3cncc-2c13`, for which the growth inhibition in assay [1] (setting [7]) was 45%; in assay [1] (setting [8]) it was 62%; in assay [1] (at 50.0 µM), 90.7% (active); in assay [2] (setting [7]), 52%; in assay [2] (setting [8]), 53%; in assay [2] (at 50.0 µM), 92.6% (active). The growth inhibition in assay [3] (setting [7]) is 19%; in assay [3] (setting [8]) it was 98% (active); in assay [3] (at 50.0 µM) it was 92.6% (active); in assay [4] (setting [7]), 69%; in assay [4] (setting [8]) it was 99% (active); in assay [4] (at 50.0 µM), 90.9% (active). Also, the growth inhibition in assay [5] (setting [7]) is 53%; in assay [5] (setting [8]), 99% (active); in assay [5] (at 50.0 µM) it was 91.2% (active); in assay [6] (setting [7]), 33%; in assay [6] (setting [8]), 52%; in assay [6] (at 50.0 µM), 91.2% (active).

Turning to `CN1CC[N+](C)(Cc2ccc(C[N+]3(C)CC[N+](C)(Cc4ccc(CCl)cc4)CC3)cc2)CC1` (stereo not given), the growth inhibition in assay [1] (setting [7]) was 2%; in assay [1] (setting [8]), 97% (active); in assay [1] (at 50.0 µM), 99.2% (active); in assay [2] (setting [7]), 4%; in assay [2] (setting [8]), 95% (active); in assay [2] (at 50.0 µM), 99.4% (active). Besides, the growth inhibition in assay [3] (setting [7]) was 2%; in assay [3] (setting [8]), 83% (active); in assay [3] (at 50.0 µM), 99.4% (active); in assay [4] (setting [7]), -3%; in assay [4] (setting [8]), 95% (active); in assay [4] (at 50.0 µM), 98.1% (active). Also, the growth inhibition in assay [5] (setting [7]) was 1%; in assay [5] (setting [8]) it was 98% (active); in assay [5] (at 50.0 µM), 99.5% (active); in assay [6] (setting [7]), 2%; in assay [6] (setting [8]) it was 98% (active); in assay [6] (at 50.0 µM) it was 99.3% (active).

For `S=c1n(-c2ccc(Cl)cc2)c2nc3ccccc3nc(/c2=N\Nc2cc(Cl)ccc2Cl)n1-c1ccc(Br)cc1`, the growth inhibition in assay [1] (setting [7]) is 2%; in assay [1] (setting [8]), 16%; in assay [1] (at 50.0 µM) it was 50.3%; in assay [2] (setting [7]) it was -9%; in assay [2] (setting [8]), -12%; in assay [2] (at 50.0 µM) it was 84.5% (active). Further, the growth inhibition is 0% in assay [3] (setting [7]); 9% in assay [3] (setting [8]); 78% (active) in assay [3] (at 50.0 µM); -6% in assay [4] (setting [7]); -24% in assay [4] (setting [8]); 76% (active) in assay [4] (at 50.0 µM). Besides, the growth inhibition in assay [5] (setting [7]) was -6%; in assay [5] (setting [8]) it was 15%; in assay [5] (at 50.0 µM) it was 85.1% (active); in assay [6] (setting [7]) it was 1%; in assay [6] (setting [8]) it was 4%; in assay [6] (at 50.0 µM), 68%.

With `CCC(COS(=O)(=O)c1ccc(C)cc1)(COS(=O)(=O)c1ccc(C)cc1)COS(=O)(=O)c1ccc(C)cc1`, the growth inhibition in assay [1] (setting [7]) was 3%; in assay [1] (setting [8]) it was 0%; in assay [1] (at 50.0 µM) it was 13.7%; in assay [2] (setting [7]), -3%; in assay [2] (setting [8]), 0%; in assay [2] (at 50.0 µM), 4.35%. For the same compound, the growth inhibition in assay [3] (setting [7]) was -17%; in assay [3] (setting [8]), -38%; in assay [3] (at 50.0 µM) it was 42%; in assay [4] (setting [7]), 3%; in assay [4] (setting [8]), 14%; in assay [4] (at 50.0 µM) it was 57.9%. Besides, the growth inhibition in assay [5] (setting [7]) was 3%; in assay [5] (setting [8]) it was 10%; in assay [5] (at 50.0 µM) it was 21.6%; in assay [6] (setting [7]) it was -35%; in assay [6] (setting [8]) it was -40%; in assay [6] (at 50.0 µM), 25.8%.

As for `Cc1cc(N(CCCOS(C)(=O)=O)CCCOS(C)(=O)=O)ccc1C=Nc1cc(Br)c(O)c(Br)c1`, the growth inhibition is -5% in assay [1] (setting [7]); 33% in assay [1] (setting [8]); 41% in assay [1] (at 50.0 µM); 36% in assay [2] (setting [7]); 7% in assay [2] (setting [8]); 21.3% in assay [2] (at 50.0 µM). For the same compound, the growth inhibition in assay [3] (setting [7]) is -3%; in assay [3] (setting [8]), 27%; in assay [3] (at 50.0 µM) it was 86.1% (active); in assay [4] (setting [7]) it was -3%; in assay [4] (setting [8]), -5%; in assay [4] (at 50.0 µM), 4.8%. In addition, the growth inhibition in assay [5] (setting [7]) is 0%; in assay [5] (setting [8]), 41%; in assay [5] (at 50.0 µM), 34.8%; in assay [6] (setting [7]), -2%; in assay [6] (setting [8]) it was 41%; in assay [6] (at 50.0 µM), 68.4%.

For `Nc1ccc(N=Nc2ccccc2)c2ccccc12`, the growth inhibition in assay [1] (setting [7]) is 9%; in assay [1] (setting [8]), 96% (active); in assay [1] (at 50.0 µM), 97.8% (active); in assay [2] (setting [7]) it was 0%; in assay [2] (setting [8]) it was 98% (active); in assay [2] (at 50.0 µM), 99% (active). In addition, the growth inhibition in assay [3] (setting [7]) was 3%; in assay [3] (setting [8]) it was 98% (active); in assay [3] (at 50.0 µM) it was 98.5% (active); in assay [4] (setting [7]), 0%; in assay [4] (setting [8]), 97% (active); in assay [4] (at 50.0 µM), 98.5% (active). For the same compound, the growth inhibition in assay [5] (setting [7]) was 2%; in assay [5] (setting [8]), 99% (active); in assay [5] (at 50.0 µM), 98.3% (active); in assay [6] (setting [7]), 4%; in assay [6] (setting [8]) it was 98% (active); in assay [6] (at 50.0 µM), 97.6% (active).

With `Cc1cc(CC(O)(C(F)(F)F)C(F)(F)F)cc(CC(O)(C(F)(F)F)C(F)(F)F)n1`, the growth inhibition was 12% in assay [1] (setting [7]); 99% (active) in assay [1] (setting [8]); 99.2% (active) in assay [1] (at 50.0 µM); 5% in assay [2] (setting [7]); 98% (active) in assay [2] (setting [8]); 98.5% (active) in assay [2] (at 50.0 µM). The growth inhibition in assay [3] (setting [7]) is -3%; in assay [3] (setting [8]) it was 98% (active); in assay [3] (at 50.0 µM) it was 98.2% (active); in assay [4] (setting [7]), 9%; in assay [4] (setting [8]) it was 98% (active); in assay [4] (at 50.0 µM) it was 98% (active). Also, the growth inhibition in assay [5] (setting [7]) was -16%; in assay [5] (setting [8]), 99% (active); in assay [5] (at 50.0 µM), 99.2% (active); in assay [6] (setting [7]), 6%; in assay [6] (setting [8]), 99% (active); in assay [6] (at 50.0 µM) it was 99% (active).
